# Where “and” joins values, the source holds several entries; their conditions need not be identical. Equal entries are not always repeated. Calls of active or inactive are those of the source.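 How the source made its calls, unless noted: active means normalized viability below 100% at a tested concentration; inactive means the rest.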
# Experiments:
# [1] = liver-stage malaria parasite growth inhibition, primary screen, cell-based, HepG2, luciferase luminescence, HepG2 viability (AID 624349; in the data active means parasite load remaining mostly below about 12%, no sharp cut-off; inactive means mostly above about 10%;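 further: 100% = mean of DMSO negative control wells on the same plate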); conditions: P. berghei liver stage in HepG2, luciferase luminescence, concentration not given here; parasite load remaining: stronger effect = lower value; viability: measured here: HepG2 viability without parasites
# [2] = Cy5 fluorescence interference with SSB-bound oligo, artefact control for HCV NS3 helicase inhibitor project, biochemical, NIH Clinical Collection, E. coli SSB (AID 743268; call rule not given here)
# [3] = test system: Hepatitis C virus NS3 helicase; experiment: HCV NS3 helicase inhibitors, primary screen, biochemical, fluorescence polarization, NIH Clinical Collection (AID 743270; call rule not given here); conditions: NS3 helicase binding to Cy5-dT15 DNA, stronger effect = higher value, concentration not given here
# [4] = biological target: Single-stranded DNA-binding protein (Escherichia coli (strain K12)) (UniProt P0AGE0); experiment: E. coli SSB displacement from DNA, counter-screen for HCV NS3 helicase inhibitor project, biochemical, fluorescence polarization, NIH Clinical Collection (AID 743271; in the data active means inhibition above about 28%); conditions: stronger effect = higher value, concentration not given here
# [5] = fluorescence interference in NS3h assay format, artefact control for HCV NS3 helicase inhibitor project, biochemical, NIH Clinical Collection (AID 743272; call rule not given here;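 further: HCV NS3 helicase with a Cy5 labelled single stranded DNA probe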); conditions: fluorescence interference counterscreen, stronger effect = lower value
# [6] = biological target: 6-phosphogluconate dehydrogenase, decarboxylating (Homo sapiens) (UniProt P52209); experiment: 6PGD enzyme inhibitors, primary screen, biochemical, human, recombinant enzyme, NADPH absorbance (AID 1159550;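 active means at least 20% inhibition of 6-phosphogluconate dehydrogenase activity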); conditions: recombinant 6PGD, NADPH absorbance 341 nm; at 10 µM; stronger effect = higher value
# [7] = modulation of C. elegans fzo-1 (AID 1259413; call rule not given here;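 further: fzo-1 mutant C. elegans worms in liquid wells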); conditions: C. elegans fzo-1 modulator screen, mean read-out; stronger effect = higher value
# [8] = differential killing of epithelial or mesenchymal cells, primary screen, imaging, PC-3E GFP, TEM4-18 mCherry, co-culture (AID 1345086;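 active means compounds killing one labelled cell type while sparing the other, by normalised counts and ratio limits, not self-fluorescent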;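 on all read-outs here: cells exposed to compound for 72 h before imaging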;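 on red/green cell ratio (normalised): normalised mesenchymal count divided by normalised epithelial count so high means epithelial killing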); conditions: imaging cell counts, at 1 µM; for red/green cell ratio (normalised): actives lie on both sides, counts scaled to control wells, 1 = unselective
# [9] = sensitizers of A549 cells to miR-34 induction, primary screen, imaging, A549 dox-inducible miR-34, nuclei and caspase counts (AID 1347080;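 active means compounds whose cell count with miR-34 switched on is under 0.7 times the count with it off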); conditions: A549 miR-34 inducible, Hoechst nuclei count, 48 h
# [10] = ovarian cancer cell viability with rucaparib, profiling panel, oncology-focused library, rucaparib conditional (AID 1508598); conditions: patient-derived ovarian cancer cells, CellTiter-Glo viability, 144 h, stronger effect = lower value
# [11] = biological target: Mitogen-activated protein kinase 7 (Homo sapiens) (UniProt Q13164); experiment: ERK5 transactivation activators in reporter cells, primary screen, cell-based, HTS (AID 1508626;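 active means luciferase signal above three times the same-plate solvent-only control wells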;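 further: luciferase driven by Gal4-ERK5 fusion binding five Gal4 sites before minimal TATA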); conditions: HeLa Gal4-ERK5 transactivation, 18 h, at 5 µM, stronger effect = higher value
# [12] = survival rescue of mitochondrial mutant cells in low glucose, primary screen, MELAS cybrids, Rieske KO mouse fibroblasts, CellTiter-Glo (AID 1508586;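 active means mean z-score across replicates of 1.96 or higher in either the MELAS or the Rieske mutant cell line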;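 further: z relative to plate mean and SD of compound and empty wells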)
# [13] = biological target: NAD(+) hydrolase SARM1 (Homo sapiens) (UniProt Q6SZW1); experiment: SARM1 TIR NADase inhibitors, cell lysate, NAD-Glo luminescence (AID 1508614;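 active means compound whose remaining NAD level is above about 45 nM, limit read from the data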); conditions: SAM-TIR HEK293T lysate NADase, at 1 µM, stronger effect = higher value
# [14] = viability rescue of complex I mutant cybrids, primary screen, cell-based, galactose medium, ATP luminescence (AID 1645843;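 active means z-score of at least 1.8 in each of two replicates, scored against plate mean and spread of sample wells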;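 further: positive z means more ATP and so rescue of galactose-driven cybrid death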); conditions: complex I mutant cybrid cells, 72 h, stronger effect = higher value
# [15] = measured here: epithelial PC-3E GFP cell survival
# [16] = measured here: mesenchymal TEM4-18 mCherry cell survival
# Sequence of 6-phosphogluconate dehydrogenase, decarboxylating (Homo sapiens) (P52209 whole entry, looked up): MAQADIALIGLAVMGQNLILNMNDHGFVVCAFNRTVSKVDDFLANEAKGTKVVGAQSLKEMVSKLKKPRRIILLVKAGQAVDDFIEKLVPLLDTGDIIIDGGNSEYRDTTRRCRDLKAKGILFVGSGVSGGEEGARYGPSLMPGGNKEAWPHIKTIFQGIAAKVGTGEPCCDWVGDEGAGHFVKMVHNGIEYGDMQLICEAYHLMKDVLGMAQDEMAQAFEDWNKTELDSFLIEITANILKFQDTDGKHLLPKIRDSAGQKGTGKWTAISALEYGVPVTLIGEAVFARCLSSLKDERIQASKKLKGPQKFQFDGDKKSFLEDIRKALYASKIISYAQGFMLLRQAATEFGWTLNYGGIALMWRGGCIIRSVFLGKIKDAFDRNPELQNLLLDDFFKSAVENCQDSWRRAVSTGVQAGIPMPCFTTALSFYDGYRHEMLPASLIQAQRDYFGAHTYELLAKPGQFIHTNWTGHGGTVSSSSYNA
# Sequence of Mitogen-activated protein kinase 7 (Homo sapiens) (Q13164 whole entry, looked up, the tested form may be a part): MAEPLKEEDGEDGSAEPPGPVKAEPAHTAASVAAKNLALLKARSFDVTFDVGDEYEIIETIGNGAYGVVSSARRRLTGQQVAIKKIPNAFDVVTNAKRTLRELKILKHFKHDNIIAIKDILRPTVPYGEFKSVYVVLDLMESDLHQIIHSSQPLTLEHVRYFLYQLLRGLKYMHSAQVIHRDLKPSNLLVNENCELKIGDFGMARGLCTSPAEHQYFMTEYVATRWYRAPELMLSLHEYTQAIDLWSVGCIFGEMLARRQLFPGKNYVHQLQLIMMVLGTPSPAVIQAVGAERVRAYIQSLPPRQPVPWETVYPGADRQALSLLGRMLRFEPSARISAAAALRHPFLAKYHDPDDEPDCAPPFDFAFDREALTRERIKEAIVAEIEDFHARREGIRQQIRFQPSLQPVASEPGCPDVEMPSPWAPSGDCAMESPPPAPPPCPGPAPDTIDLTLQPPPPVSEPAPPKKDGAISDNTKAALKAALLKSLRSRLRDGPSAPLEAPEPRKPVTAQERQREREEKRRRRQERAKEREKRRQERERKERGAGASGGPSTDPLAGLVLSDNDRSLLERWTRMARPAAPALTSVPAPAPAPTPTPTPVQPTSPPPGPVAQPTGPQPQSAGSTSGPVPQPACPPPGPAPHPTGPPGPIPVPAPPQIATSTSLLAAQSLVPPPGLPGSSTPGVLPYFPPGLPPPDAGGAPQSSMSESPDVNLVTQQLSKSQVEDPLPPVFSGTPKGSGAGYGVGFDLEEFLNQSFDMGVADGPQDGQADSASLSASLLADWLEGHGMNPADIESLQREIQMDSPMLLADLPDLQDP
# Sequence of NAD(+) hydrolase SARM1 (Homo sapiens) (Q6SZW1 whole entry, looked up): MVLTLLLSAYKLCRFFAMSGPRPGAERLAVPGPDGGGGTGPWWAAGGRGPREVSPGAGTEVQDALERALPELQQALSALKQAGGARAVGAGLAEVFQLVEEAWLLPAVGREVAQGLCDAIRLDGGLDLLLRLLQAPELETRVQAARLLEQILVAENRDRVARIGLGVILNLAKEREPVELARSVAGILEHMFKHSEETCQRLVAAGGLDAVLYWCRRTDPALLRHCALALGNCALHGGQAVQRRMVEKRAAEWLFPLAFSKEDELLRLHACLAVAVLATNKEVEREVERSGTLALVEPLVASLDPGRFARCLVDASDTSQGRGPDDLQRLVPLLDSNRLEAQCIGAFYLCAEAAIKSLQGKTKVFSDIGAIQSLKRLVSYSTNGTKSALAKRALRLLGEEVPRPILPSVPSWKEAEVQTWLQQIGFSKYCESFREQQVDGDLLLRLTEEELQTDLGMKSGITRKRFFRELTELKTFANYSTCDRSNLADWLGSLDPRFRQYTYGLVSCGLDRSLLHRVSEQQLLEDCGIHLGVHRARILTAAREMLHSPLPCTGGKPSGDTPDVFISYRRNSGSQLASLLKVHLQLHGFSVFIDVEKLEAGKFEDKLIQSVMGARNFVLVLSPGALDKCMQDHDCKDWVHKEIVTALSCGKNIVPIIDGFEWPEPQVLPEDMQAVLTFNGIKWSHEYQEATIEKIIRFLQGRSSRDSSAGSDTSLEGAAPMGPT
smiles,measurement,setting,value
O=C(O[C@@H]1Cc2c(O)cc(O)cc2O[C@@H]1c1cc(O)c(O)c(O)c1)c1cc(O)c(O)c(O)c1,parasite load remaining,[1],87.1% (inactive)
same,viability,[1],76.9%
same,fluorescence ratio,[2],0.63 (active)
same,inhibition,[3],-3.56% (inactive)
same,inhibition,[4],32.2% (active)
same,fluorescence ratio,[5],0.8 (active)
same,inhibition,[6],15.4% (inactive)
same,mean signal,[7],222 (inactive)
same,red/green cell ratio (normalised),[8],1.15 (inactive)
same,normalised cell number,[8]; [15],0.79
same,normalised cell number,[8]; [16],0.91
same,fold change,"[9]; stronger effect = lower value, cell number ratio, induced over uninduced",0.998 (inactive)
same,fold change,[9]; measured here: relative caspase fold change +Dox/-Dox,0.749
same,cell count,"[9]; measured here: total cells with miR-34 induction, stronger effect = lower value",5870
same,cell count,[9]; measured here: total cells without miR-34 induction,5880
same,viability,"[10]; at 0.000305 µM, OCI-C5x cells, with rucaparib 10 µM, 100% = cells with rucaparib alone",112% (inactive)
same,viability,"[10]; at 0.000305 µM, OCI-C5x cells, without rucaparib",121% (inactive)
same,viability,"[10]; at 0.000305 µM, OCI-P5x cells, with rucaparib 20 µM, 100% = cells with rucaparib alone",103% (inactive)
same,viability,"[10]; at 0.000305 µM, OCI-P5x cells, without rucaparib",104% (inactive)
same,viability,"[10]; at 0.00122 µM, OCI-C5x cells, with rucaparib 10 µM, 100% = cells with rucaparib alone",120% (inactive)
same,viability,"[10]; at 0.00122 µM, OCI-C5x cells, without rucaparib",118% (inactive)
same,viability,"[10]; at 0.00122 µM, OCI-P5x cells, with rucaparib 20 µM, 100% = cells with rucaparib alone",73.5% (active)
same,viability,"[10]; at 0.00122 µM, OCI-P5x cells, without rucaparib",91% (active)
same,viability,"[10]; at 0.00488 µM, OCI-C5x cells, with rucaparib 10 µM, 100% = cells with rucaparib alone",123% (inactive)
same,viability,"[10]; at 0.00488 µM, OCI-C5x cells, without rucaparib",116% (inactive)
same,viability,"[10]; at 0.00488 µM, OCI-P5x cells, with rucaparib 20 µM, 100% = cells with rucaparib alone",90.4% (active)
same,viability,"[10]; at 0.00488 µM, OCI-P5x cells, without rucaparib",107% (inactive)
same,viability,"[10]; at 0.0195 µM, OCI-C5x cells, with rucaparib 10 µM, 100% = cells with rucaparib alone",104% (inactive)
same,viability,"[10]; at 0.0195 µM, OCI-C5x cells, without rucaparib",117% (inactive)
same,viability,"[10]; at 0.0195 µM, OCI-P5x cells, with rucaparib 20 µM, 100% = cells with rucaparib alone",82.9% (active)
same,viability,"[10]; at 0.0195 µM, OCI-P5x cells, without rucaparib",100% (inactive)
same,viability,"[10]; at 0.0781 µM, OCI-C5x cells, with rucaparib 10 µM, 100% = cells with rucaparib alone",118% (inactive)
same,viability,"[10]; at 0.0781 µM, OCI-C5x cells, without rucaparib",119% (inactive)
same,viability,"[10]; at 0.0781 µM, OCI-P5x cells, with rucaparib 20 µM, 100% = cells with rucaparib alone",96.1% (active)
same,viability,"[10]; at 0.0781 µM, OCI-P5x cells, without rucaparib",106% (inactive)
same,viability,"[10]; at 0.313 µM, OCI-C5x cells, with rucaparib 10 µM, 100% = cells with rucaparib alone",109% (inactive)
same,viability,"[10]; at 0.313 µM, OCI-C5x cells, without rucaparib",120% (inactive)
same,viability,"[10]; at 0.313 µM, OCI-P5x cells, with rucaparib 20 µM, 100% = cells with rucaparib alone",94.4% (active)
same,viability,"[10]; at 0.313 µM, OCI-P5x cells, without rucaparib",110% (inactive)
same,viability,"[10]; at 1.25 µM, OCI-C5x cells, with rucaparib 10 µM, 100% = cells with rucaparib alone",111% (inactive)
same,viability,"[10]; at 1.25 µM, OCI-C5x cells, without rucaparib",108% (inactive)
same,viability,"[10]; at 1.25 µM, OCI-P5x cells, with rucaparib 20 µM, 100% = cells with rucaparib alone",97.8% (active)
same,viability,"[10]; at 1.25 µM, OCI-P5x cells, without rucaparib",104% (inactive)
same,viability,"[10]; at 5 µM, OCI-C5x cells, with rucaparib 10 µM, 100% = cells with rucaparib alone",117% (inactive)
same,viability,"[10]; at 5 µM, OCI-C5x cells, without rucaparib",114% (inactive)
same,viability,"[10]; at 5 µM, OCI-P5x cells, with rucaparib 20 µM, 100% = cells with rucaparib alone",89.7% (active)
same,viability,"[10]; at 5 µM, OCI-P5x cells, without rucaparib",92.1% (active)
same,luciferase signal,[11],48 AU (inactive)
Cc1ccc(N(CC2=NCCN2)c2cccc(O)c2)cc1,inhibition,[6],-2.41% (inactive)
same,mean signal,[7],229 (inactive)
same,red/green cell ratio (normalised),[8],1 (inactive)
same,normalised cell number,[8]; [15],0.96
same,normalised cell number,[8]; [16],0.97
same,z-score,"[12]; MELAS cybrid survival, CellTiter-Glo 48 h, stronger effect = higher value",0.136 (inactive) and 0.319 (inactive) and 0.784 (inactive)
same,z-score,"[12]; Rieske KO mouse fibroblast survival, CellTiter-Glo 72 h",-0.0354 and 0.524 and 0.332
same,remaining NAD,[13],10 nM (inactive)
same,luciferase signal,[11],116 AU (inactive)
same,z-score,[14],-0.355 (inactive) and 0.035 (inactive)
CC1=C(CCC(=O)O)c2cc3nc(cc4[nH]c(cc5[nH]c(cc1n2)c(C)c5C(C)O)c(C)c4C(C)O)C(C)=C3CCC(=O)O (configuration not stated),inhibition,[6],12.1% (inactive)
same,red/green cell ratio (normalised),[8],1.39 (inactive)
same,normalised cell number,[8]; [15],0.93
same,normalised cell number,[8]; [16],1.29

# Source: PubChem BioAssay
